Source: PubChem BioAssay (several laboratories)
Most compounds without a hit are left out; they make up all but 3.3% or so of the library.
PERK inh: inhibitors of human PERK kinase; inhibition, % at 5.6 µM; hit rate 0.17% among 220,000; CHO PERK-DD fusion, SEAP luminescence translation reporter;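 active = inhibition above the mean inhibition of all tested compounds plus 3 SD, set separately per screening campaign, cut at about 2.9% in these data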;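 note: PERK kinase domain activated by AP20187 dimerizer at 100 nM; 0% = DMSO with dimerizer and 100% = rapamycin at 8.4 µM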
Arbovirus anti: arbovirus infection inhibition. arbovirus infection cell-based antiviral screen. inhibition, % at 10 µM. hit rate 0.37% among 200,000; in the data active = inhibition above about 30%
WT yeast gro inh: growth inhibition of WT yeast, mitochondrial fusion screen; inhibition, % at 10 µM; AID 1362; hit rate 2.1% among 190,000; mitochondrial fusion phenotypic screen, WT strain; in the data active = inhibition above about 58%; tested in S. cerevisiae
ROMK primary: human ROMK K+ channel modulation, primary screen. Tet-inducible ROMK, thallium flux fluorescence; actives lie on both sides. hit rate 2% among 130,000. B-score at 10 µM. P48048;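 active = signal ratio slope over the read window, or its plate-corrected B-score, at least 3 SD from the plate mean, either direction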;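 note: B-score of the F/F0 ratio slope over 7 to 12 s after thallium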
* = called active by the depositor; nt = no result shown.

SMILES	PERK inh	Arbovirus anti	WT yeast gro inh	ROMK primary
CCOc1ccc(-n2c(=O)[nH]c3sc4c(c3c2=O)CCCC4)cc1	0	40*	18	0.16
O=C1N=c2ccccc2=C1c1sc(=S)n(NC(=O)c2ccccc2)c1O	3	nt	nt	-0.1
COc1ccc(C)cc1N(CC(=O)N1CCc2ccccc2C1)S(C)(=O)=O	1	-1	0	0.0041
CCN1CCN(c2ccc(NC(=O)c3cccc(F)c3)cc2Cl)CC1	0	-31	-9	0
CCOC(=O)c1[nH]c2c(c1C)C(=O)CC(c1ccc(OC)c(OC)c1)C2 (centres undefined)	-1	0	-9	-0.41
Cc1ccc(NS(=O)(=O)c2cc(OCC(N)=O)c(C)cc2Cl)cc1	0	-4	-7	0.57
Clc1ncc(CN2CCN(Cc3ccccc3)CC2)s1	0	5	19	nt
COc1ccc(N/C(N)=N/c2nc(CSc3ccc(C)cc3)cc(=O)[nH]2)cc1	1	1	80*	0.6
Cc1cccc(C)c1NC(=O)CN(C)CC(=O)Nc1ccccc1Br	0	5	66*	nt
CCN1C/C(=C\c2cccc([N+](=O)[O-])c2)C(=O)/C(=C/c2cccc([N+](=O)[O-])c2)C1	0	-37	65*	-0.67
CCn1c(Oc2ccc(F)cc2)nc2c1c(=O)n(C)c(=O)n2C	0	25	20	-0.66
CC(C)C(c1nnnn1C(C)(C)C)N1CCN(c2cccc(Cl)c2)CC1 (centres undefined)	0	-7	75*	-0.54
O=C(CSc1ncc(-c2ccc(F)cc2)[nH]1)N1CCCCC1	0	0	8	nt
O=C(CSc1ncn[nH]1)Nc1nc(-c2ccccc2)ns1	0	41*	13	nt
Cc1cc(C)nc(SCc2cc(=O)c(OC(=O)c3cc([N+](=O)[O-])ccc3Cl)co2)n1	1	-4	7	nt
CCCCCC(C)NC(=O)c1ccoc1C (centres undefined)	1	3	78*	-0.56
COC(=O)CSc1ncnc2c1cnn2Cc1ccccc1	1	-10	-8	nt
NC(=O)CCCc1nc(-c2ccccc2Cl)no1	1	0	-9	nt
CCOc1ccc(-n2c(C)nc3cc(C(=O)NCc4ccc5c(c4)OCO5)ccc32)cc1	-1	-15	52	2.3
O=C(CCc1n[nH]c(=O)[nH]c1=O)Nc1cccc([N+](=O)[O-])c1	0	-2	0	-0.41
S=c1nc[nH]c2c1sc1nc(-c3ccccc3)c3c(c12)CCCC3	0	-11	97*	nt
Cc1cc(C)cc(NC(=S)NCCSc2ccc(Cl)cc2)c1	0	-31	81*	nt
CC1=Nc2ccccc2/C1=C/c1c(N)n2c(S(=O)(=O)C(C)C)nsc2nc1=O	1	39*	-8	0.094
O=C(CN1C(=O)c2ccccc2C1=O)N1CCN(c2ccccc2)CC1	0	7	-8	0.69
COc1ccc(C(=O)CN2CCN(c3cc(C)nc4ccccc34)CC2)cc1	0	nt	nt	-0.6
SMILES	PERK inh	Arbovirus anti	WT yeast gro inh	ROMK primary
OC(CNCc1cccc(Br)c1)c1ccccc1 (centres undefined)	0	9	-16	-1.4
COc1ccc2cc3cc(C(=O)NCCN4CCc5ccccc5C4)sc3nc2c1	-1	4	58*	-0.76
c1csc(CNc2nc(-c3cccs3)nc3ccccc23)c1	1	-17	79*	0.015
O=C(C1=C[C@@H](C2CCCCC2)C[C@@H](OCc2ccc(CO)cc2)O1)N1CCN(Cc2ccccc2)CC1	1	-20	64*	nt
Cc1ccc(C)c(NC(=S)NCCc2ccc(F)cc2)c1	0	6	69*	-0.55
CCn1c2ccccc2c2cc(CN3CCN(Cc4cc(OC)ccc4O)CC3)ccc21	-1	9	60*	0.098
O=C(COc1ccc(-c2nnc(N3CCCCC3)c3ccccc23)cc1)N1CCCCC1	-1	0	2	-3.2*
Cn1nc(OCC(=O)O)cc1C(F)(F)F	3.0*	nt	nt	nt
Clc1ccc(/C=N/N2CCN(Cc3ccccc3Cl)CC2)cc1	0	1	66*	0.75
COc1ccc(/C=C(/C(=O)c2cccs2)N2C=CC=CC2=C(C#N)C#N)cc1	0	-32	0	nt
CCNC(=S)N(CCc1c(C)[nH]c2ccc(Cl)cc12)Cc1ccco1	0	-18	78*	1
CCSc1nnc(NC(=O)CSc2nnc(CNC(=O)c3ccc(OC)c(OC)c3)o2)s1	0	2	-7	-0.2
N#Cc1c(SCc2ccccc2)sc(C(=O)c2ccccc2)c1N	1	-15	10	nt
O=C(c1ccc(Cl)cc1)C1CCN(C(=O)C2CC2)CC1	0	-6	-14	nt
CCOC(=O)CC1=NS(=O)(=O)c2ccccc2N1	1	77*	-16	nt
CCn1c(CN2CCN(c3ccc(Cl)cc3)CC2)nc2ccccc21	-2	13	60*	-3.1
CC(C)CC(NC(N)=O)C(=O)NCCc1ccc(Cl)cc1Cl (centres undefined)	0	0	4	0.74
O=Cc1[nH]c2ccccc2c1N(C(=O)CCl)c1ccc([N+](=O)[O-])cc1	2	nt	nt	-2*
COc1ccc2[nH]c(CN3CCN(CC(C)C)C(CCO)C3)c(C)c2c1 (centres undefined)	1	2	-6	0.19
Fc1ccc(NC(=S)Nc2ccccc2OC(F)F)cc1Cl	1	-9	62*	nt
Cc1cc(C)n(-c2nc(C)nc3c2cnn3-c2ccccc2)n1	2	1	65*	nt
CC(=O)NS(=O)(=O)c1ccc(NC(=O)COc2ccc(C(=O)c3ccccc3)cc2)cc1	0	-10	-8	nt
N#C/C(=C\c1cccnc1)c1nc2ccccc2[nH]1	0	nt	nt	nt
Cn1c(=O)c2c(SCc3ccccc3)nc(-c3ccco3)nc2n(C)c1=O	4.2*	3	-3	nt
O=C1CCCN=C(Nc2ccc(F)c(Cl)c2)S1	0	nt	nt	nt
SMILES	PERK inh	Arbovirus anti	WT yeast gro inh	ROMK primary
O=C1c2ccncc2C(=O)N1c1cccc(Cl)c1	4.0*	-2	10	1.5
S=C(Nc1ccccc1Oc1ccccc1)Nc1cccc(Cl)c1Cl	1	11	65*	nt
O=c1[nH]c2ccc(S(=O)(=O)N3CCN(c4ccccc4F)CC3)cc2s1	0	38*	37	nt
O=C(O)CNc1ccccc1C(=O)O	3.0*	nt	nt	nt
O=C(Nc1ccccc1C(=O)NCc1ccccc1)c1ccccc1Br	0	5	16	nt
Cc1ccc(N2C(=N)/C(=C3/Nc4ccccc4S3)C(c3ccccc3)C2=O)cc1 (centres undefined)	0	-38	83*	nt
O=C(c1ccco1)N1N=C(c2cccs2)CC1c1ccco1 (centres undefined)	-1	3	0	-0.3
COc1ccc(-c2cc(C(F)(F)F)n3ncc(C(=O)N4CCCCC4c4cccnc4)c3n2)cc1 (centres undefined)	0	-1	27	-1.1
Cc1cc(CN2CCOCC2)c(O)c(C2(C)CCCCC2)c1	0	-26	85*	-0.2
CC(C)n1c(NCCO)nc2ccccc21	0	2	-7	0.74
